Screening results (PubChem BioAssay)
Cycloheximide cs: counter-screen for Shiga toxin inhibitors: cycloheximide protein synthesis inhibition | cell reporter, cycloheximide protein synthesis inhibition counterscreen | max response, % | actives 12% (n = 300,000) | AID 2314; in the data active = max response mostly above about 13%, no sharp cut-off; inactive = mostly below about 14%; note: read at 38.3 µM for the half of the compounds with a filed dose
Shiga toxin inh: inhibitors of Shiga toxin in Vero cells; Vero cells, Shiga toxin protein synthesis inhibition reporter; inhibition, % at 38.7 µM; actives 9.2% (n = 290,000); AID 2315; in the data active = inhibition mostly above about 28%, no sharp cut-off; inactive = mostly below about 43%
LASV entry inh: Lassa virus entry inhibition | Lassa virus pseudotype entry inhibition, cell reporter | Potency, µM (highest dose often 37.9 µM), most hits filed as inhibitors | actives 1.2% (n = 300,000) | AID 540256; calls by dose curve; tested in HEK293 cells; note: nearly all actives have a fitted effect of over 50% in size
Marburg entry inh: blocks Marburg virus binding to or entry into cells; Marburg virus pseudotyped entry inhibition, cell reporter; Potency, µM (series often up to 37.8 µM), actives largely listed as inhibitors; actives 1.8% (n = 300,000); calls by dose curve; tested in HEK293 cells
HCV inh: HCV inhibition. Huh7.5.1 HCVcc-Cre infection, luciferase reporter, 44 h. Potency, µM (titrated, usually from 41.8 µM), most hits filed as inhibitors. actives 3.4% (n = 340,000); active = well fitted inhibition curve with a large enough effect; inconclusive = small, poorly fitted or top-dose-only effect, or another doubt; inactive = no such curve, though single readings can be large or run the other way
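After 44 h co-culture of compound, cells and HCVcc-Cre (~0.5 moi), substrate is added for 15 min at room temperature and luciferase measured over 15 sec. Cells were seeded at 1,000/well and pre-cultured 4 h.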
FMDV inh: foot and mouth disease virus antiviral activity; AID 1159524; FMDV antiviral cell-based qHTS; actives 1.2% (n = 410,000); Potency, µM (series often up to 57.9 µM), most hits filed as inhibitors; calls by dose curve; tested in HEK293T cells; note: read-out not given here; nearly all actives have a fitted effect of over 45% in size
Numbers stand for hits; [ ] = remark or other dose. In the library only some 13% were active in any assay of this set; here they are far more common.

How did CCn1c(C)nnc1SCC(=O)Nc1ccc2c(c1)OCCO2 do in these assays?
Cycloheximide cs: 13; Shiga toxin inh: inactive; LASV entry inh: inactive; Marburg entry inh: inconclusive; HCV inh: inactive; FMDV inh: inactive

Results for COc1cc(F)ccc1-c1cc(C(=O)Nc2ccc(C)c(NS(C)(=O)=O)c2)[nH]n1 ?
FMDV inh: 25µM

How did CN(C(=O)C1CCN(S(=O)(=O)c2ccccc2[N+](=O)[O-])CC1)C1CCCCC1 do in these assays?
LASV entry inh: inconclusive; Marburg entry inh: inconclusive; HCV inh: inactive; FMDV inh: inactive

Results for CC(C)Cc1nnc(NC(=O)C23CC4CC(CC(C4)C2)C3)s1 ?
Cycloheximide cs: inactive; Shiga toxin inh: inactive; HCV inh: inactive; FMDV inh: inactive

Results for CCCC[C@@H]1C[C@H]1[C@@H](NC(=O)c1cccs1)c1ccc(Cl)cc1 ?
Cycloheximide cs: inactive; Shiga toxin inh: inactive; LASV entry inh: inactive; Marburg entry inh: inconclusive; HCV inh: inactive[8.37 µM]; FMDV inh: inactive

How did Cn1cc(Br)c(C(=O)N/N=C/c2cc3ccccc3nc2Cl)n1 do in these assays?
Cycloheximide cs: 15; Shiga toxin inh: 50; HCV inh: inactive; FMDV inh: inactive

Results for COc1ccccc1N1CCN(C(=O)COc2cc(C)cc3oc(=O)cc(C)c23)CC1 ?
Cycloheximide cs: inactive; Shiga toxin inh: inactive; HCV inh: 8.9µM; FMDV inh: inconclusive

How did O=C(NCc1ccco1)c1ccc2c(c1)N(Cc1ccccc1)C(=O)c1ccccc1S2 do in these assays?
LASV entry inh: inconclusive; FMDV inh: inactive

What do the screens show for `COc1ccc(-c2noc(-c3ccccc3C(=O)Nc3cccnc3)n2)cc1OC`?
Cycloheximide cs: inactive; Shiga toxin inh: inactive; LASV entry inh: inactive; Marburg entry inh: inactive; HCV inh: 8.91µM

How did O=C(NCCCN1CCN(c2ccccc2F)CC1)c1cc2c(s1)-c1ccccc1OC2 do in these assays?
Marburg entry inh: inactive; FMDV inh: inactive

How did O=C(Nc1ccc(Br)cc1)C1CC(c2c(F)cccc2Cl)=NO1 (stereo not drawn) do in these assays?
Cycloheximide cs: 13; Shiga toxin inh: inactive; HCV inh: inconclusive; FMDV inh: inactive

What do the screens show for `CC(=O)c1nn(-c2ccc(Cl)cc2)cc1C(=O)c1ccccc1`?
LASV entry inh: inactive; Marburg entry inh: inconclusive; HCV inh: inactive; FMDV inh: inactive

How did Cc1ccc(Cl)cc1NC(=O)c1cnn2c1NC(c1ccco1)CC2C(F)(F)F (stereo not drawn) do in these assays?
Cycloheximide cs: inactive; Shiga toxin inh: inactive; LASV entry inh: inconclusive; Marburg entry inh: inconclusive; HCV inh: 25µM; FMDV inh: inconclusive

Results for Oc1c(Cl)c(Cl)c2ncccc2c1Cl ?
LASV entry inh: inactive; Marburg entry inh: inconclusive; HCV inh: inactive; FMDV inh: inactive

Results for Cc1ccc(-c2csc(NC(=O)c3ccc(-c4ccccc4)cc3)n2)o1 ?
Cycloheximide cs: 48; Shiga toxin inh: 96; HCV inh: 8.9µM; FMDV inh: inactive

Results for C=CC(=O)N1C/C(=C/c2ccc(F)cc2)C(=O)/C(=C\c2ccc(F)cc2)C1 ?
LASV entry inh: 2.51µM; Marburg entry inh: inconclusive; HCV inh: inconclusive; FMDV inh: 8.91µM

What do the screens show for `COc1ccc(N2CCN(C(=S)NCc3ccc(C)cc3)CC2)cc1`?
Cycloheximide cs: inactive; Shiga toxin inh: inactive; HCV inh: inactive; FMDV inh: inactive

Results for Cc1nc(SCC(=O)N2CCN(c3ccccn3)CC2)c(C#N)c(C)c1C ?
LASV entry inh: inactive; Marburg entry inh: inconclusive; HCV inh: inconclusive; FMDV inh: inconclusive

Results for C(=N\n1cnnc1)/c1ccc(N2CCOCC2)cc1 ?
Cycloheximide cs: inactive; Shiga toxin inh: inactive; LASV entry inh: inactive; Marburg entry inh: inactive; HCV inh: inactive; FMDV inh: inactive

How did C(=N\C(/N=C/c1ccco1)c1ccco1)/c1ccco1 do in these assays?
Cycloheximide cs: inactive; Shiga toxin inh: inactive; LASV entry inh: inactive; Marburg entry inh: inactive; HCV inh: inactive; FMDV inh: inactive

How did COc1ccc(N(C)S(=O)(=O)c2cccc(C(=O)Nc3ccc(OC)nc3)c2)cc1 do in these assays?
Cycloheximide cs: inactive; Shiga toxin inh: inactive; LASV entry inh: inactive; Marburg entry inh: inactive; HCV inh: inconclusive

Results for CCCCNCC(O)(c1ccc(Cl)cc1)c1ccc(Cl)cc1 ?
Cycloheximide cs: inactive; Shiga toxin inh: inactive; LASV entry inh: inconclusive; Marburg entry inh: inconclusive; HCV inh: inactive; FMDV inh: inactive

What do the screens show for `Cc1ccc(-n2ncc3c(=O)n(CC(N)=O)cnc32)cc1`?
Cycloheximide cs: inactive; Shiga toxin inh: inactive; HCV inh: inactive; FMDV inh: inactive

How did CCCC(=O)Nc1ccc(-c2ccc(NC(=O)CCC)cc2)cc1 do in these assays?
Cycloheximide cs: inactive; Shiga toxin inh: inactive; LASV entry inh: inactive; Marburg entry inh: inactive; HCV inh: inactive; FMDV inh: inactive

Results for CCCc1cc(=O)[nH]c2nnc(SCC)n12 ?
LASV entry inh: inactive; FMDV inh: inactive

Results for O=c1c(-c2cnn(-c3ccccc3)c2)coc2cc(O)ccc12 ?
Cycloheximide cs: 46.7; Shiga toxin inh: 108.2; LASV entry inh: inconclusive; Marburg entry inh: inconclusive; HCV inh: inconclusive; FMDV inh: inactive

Results for COc1cc(/C=N/N2C(=O)c3ccccc3C2=O)ccc1O ?
Cycloheximide cs: 20; Shiga toxin inh: inactive; LASV entry inh: inactive; Marburg entry inh: inactive; HCV inh: inactive; FMDV inh: inactive

How did Cc1cc(C)cc(NC(=S)Nc2cccc3ccccc23)c1 do in these assays?
Cycloheximide cs: inactive; Shiga toxin inh: inactive; HCV inh: inconclusive; FMDV inh: inactive

What do the screens show for `Cc1cc(N2CCCCC2)nc2ccccc12`?
Cycloheximide cs: 11.3; Shiga toxin inh: inactive; LASV entry inh: inactive; Marburg entry inh: inactive; HCV inh: inactive; FMDV inh: inactive

Results for CN(C)CCCSc1nc2ccccc2s1 ?
Cycloheximide cs: 22.6; Shiga toxin inh: 68.1; HCV inh: inactive; FMDV inh: inactive

How did Fc1ccc(NC(=S)Nc2cccc3ccccc23)cc1F do in these assays?
Cycloheximide cs: 46; Shiga toxin inh: 45; HCV inh: inconclusive; FMDV inh: inactive

Results for C(=C\c1ccccn1)/c1ccncc1 ?
Cycloheximide cs: 21.5; Shiga toxin inh: 77.8; HCV inh: inactive; FMDV inh: inactive

What do the screens show for `CCOC(=O)c1ccc(N2C(=O)CC(NC3CCN(C(=O)c4cccc(Cl)c4)CC3)C2=O)cc1` (stereo not drawn)?
Cycloheximide cs: inactive; Shiga toxin inh: inactive; LASV entry inh: inactive; Marburg entry inh: inactive; HCV inh: inactive; FMDV inh: inconclusive

Results for COc1ccc(N(C(=O)Cc2cccs2)C(C(=O)NC2CCCCC2)c2cccn2C)cc1 (stereo not drawn) ?
Cycloheximide cs: inactive; Shiga toxin inh: inactive; LASV entry inh: inactive; Marburg entry inh: inactive; HCV inh: inactive; FMDV inh: inactive

What do the screens show for `O=C1CCC(C(=O)Nc2cccc(S(=O)(=O)Nc3ccccc3F)c2)=NN1`?
LASV entry inh: inactive; Marburg entry inh: inconclusive; HCV inh: inactive; FMDV inh: inactive

Results for CCC(=O)N1CCC1(C)C(=O)Nc1cc(-c2ccccc2)nn1C (stereo not drawn) ?
FMDV inh: inactive

What do the screens show for `O=C(c1ccccc1)N1CCCCC1`?
HCV inh: inactive; FMDV inh: inactive
